From PubChem BioAssay (NCATS)
Results filed as inconclusive are left out. Activity calls are given as the source filed them. Unless noted, calls come from the whole dose curve.

Columns and labels:
[1] = qHTS for Inhibitors of the Functional Ribonucleoprotein Complex (vRNP) of Lassa (LASV) Arenavirus: LASV Primary Screen - GLuc reporter signal (AID 1347082; calls by dose curve; tested in HEK293 reporter line; note: nearly all actives have a fitted effect of over 60% in size)
[2] = qHTS for Inhibitors of the Functional Ribonucleoprotein Complex (vRNP) of Lassa (LASV) Arenavirus: Viability assay - alamar blue signal for LASV Primary Screen (AID 1347083; calls by dose curve; tested in HEK293 reporter line; note: nearly all actives have a fitted effect of over 80% in size)
[3] = qHTS for Inhibitors of the Functional Ribonucleoprotein Complex (vRNP) of Lymphocytic Choriomeningitis Arenaviruses (LCMV): Viability assay - alamar blue signal for LCMV Primary Screen (AID 1347085; calls by dose curve; tested in HEK293 reporter line; note: nearly all actives have a fitted effect of over 80% in size)
[4] = target: Nucleoprotein (Lymphocytic choriomeningitis virus (strain Armstrong)) (UniProt P09992); assay: qHTS for Inhibitors of the Functional Ribonucleoprotein Complex (vRNP) of Lymphocytic Choriomeningitis Arenaviruses (LCMV): LCMV Primary Screen - GLuc reporter signal (AID 1347086); note: nearly all actives have a fitted effect of over 70% in size

Measured: Potency
Note: series mostly up to about 57 µM.

Sequence of Nucleoprotein (Lymphocytic choriomeningitis virus (strain Armstrong)) (P09992 whole entry, looked up): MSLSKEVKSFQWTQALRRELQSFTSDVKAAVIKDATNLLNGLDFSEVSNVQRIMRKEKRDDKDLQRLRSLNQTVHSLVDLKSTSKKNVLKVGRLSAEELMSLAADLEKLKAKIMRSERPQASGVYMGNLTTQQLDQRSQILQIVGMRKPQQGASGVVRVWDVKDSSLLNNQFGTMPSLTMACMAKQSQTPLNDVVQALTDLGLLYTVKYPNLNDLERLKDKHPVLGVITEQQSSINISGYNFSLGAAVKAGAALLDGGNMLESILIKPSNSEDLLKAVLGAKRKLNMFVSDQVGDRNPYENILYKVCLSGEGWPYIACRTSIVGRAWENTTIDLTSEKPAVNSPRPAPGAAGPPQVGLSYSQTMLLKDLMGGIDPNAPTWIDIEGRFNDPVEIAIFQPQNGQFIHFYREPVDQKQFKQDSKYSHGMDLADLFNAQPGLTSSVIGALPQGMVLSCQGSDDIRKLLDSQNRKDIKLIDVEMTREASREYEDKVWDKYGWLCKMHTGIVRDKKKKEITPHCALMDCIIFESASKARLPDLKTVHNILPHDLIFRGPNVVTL

CCOC(=O)C1=C(C)NC(C)=C(C(=O)OC)C1c1cccc([N+](=O)[O-])c1 (stereo not drawn)
inactive: all assays above

O=C(O)c1[nH]n(-c2ccc(S(=O)(=O)O)cc2)c(=O)c1N=Nc1ccc(S(=O)(=O)O)cc1
inactive: all assays above

CC(O)(P(=O)(O)O)P(=O)(O)O
inactive: all assays above

C[C@]12CCC(=O)C=C1CC[C@@H]1[C@@H]2[C@@H](O)C[C@@]2(C)[C@H]1CC[C@]2(O)C(=O)COC(=O)CCC(=O)O
inactive: all assays above

CC(=O)Nc1ccc(/C=N/NC(N)=S)cc1
inactive: all assays above

COc1cc(C=O)ccc1O
inactive: all assays above

NC(=S)N/N=C/c1cccnc1
inactive: all assays above

CCCOC(=O)c1ccccc1
inactive: all assays above

CC(=O)OCC(=O)[C@@]1(O)CC[C@H]2[C@@H]3CCC4=CC(=O)CC[C@]4(C)[C@H]3C(=O)C[C@@]21C
inactive: all assays above

CCOc1cc(CC(=O)N[C@@H](CC(C)C)c2ccccc2N2CCCCC2)ccc1C(=O)O
inactive: all assays above

CN(C)CCc1c[nH]c2ccc(Cn3cncn3)cc12
inactive: all assays above

CCO[C@H](Cc1ccc(OCCc2ccc(OS(C)(=O)=O)cc2)cc1)C(=O)O
inactive: all assays above
